Only some compounds are listed: those with a hit (about 12% of all), similar ones and a draw of the others.
Sm TGR inh – S. mansoni TGR enzyme inhibition; Q962Y6; purified TGR, DTNB reduction, TNB absorbance 405 nm; Potency, µM (highest dose often 114 µM), most hits filed as inhibitors; 360,000 compounds, 3% hits; further: nearly all actives have a fitted effect of over 60% in size
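TGR 20 nM + NADPH 100 uM (dispensed conc.), cpd preinc 15 min RT; start with NADPH (500 uM addition) then DTNB (15 mM addition). Kinetic TNB absorbance, 405 nm filter. Four-parameter Hill fit across titration.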
SARS PLpro yeast – inhibitors of SARS-CoV papain-like protease in yeast. Potency, µM (titrated, usually from 32.9 µM), usual class: activators. 330,000 compounds, 0.19% hits. S. cerevisiae expressing SARS-CoV PLpro, growth rescue; calls by dose curve; further: nearly all actives have a fitted effect of over 55% in size
Pf growth 96h – P. falciparum growth inhibition at 96 hours. AID 504834. P. falciparum luciferase reporter growth, 96 h. Potency, µM (series often up to 28.7 µM), most hits filed as inhibitors. 320,000 compounds, 6.9% hits
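Readout is luminescence from an integrated firefly luciferase in P. falciparum. Red cells, 2% hematocrit and 0.05% parasitemia final, were cultured with compound through two parasite generations (96 hours) at 37 C, 5% CO2.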
Pf growth 48h – inhibits P. falciparum growth in the first generation, 48 h | P. falciparum luciferase growth in erythrocytes, 48 h | Potency, µM (doses to about 28.7 µM), usual class: inhibitors | 310,000 compounds, 5.9% hits | AID 504832
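Compounds are pin-transferred into medium, infected erythrocytes (2% hematocrit, 0.1% parasitemia final) are added, and plates sit one parasite generation at 37 C in 5% CO2. Detection reagent is then added and luminescence measured.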
A number is an active result; . = inactive; ? = inconclusive; / = no result shown; [ ] = another dose, or the depositor's remark. Unless noted, the call rests on the fitted dose curve; in most records, active means well fitted curve in the direction sought with a large enough effect; inconclusive means small, poorly fitted or top-dose-only effect, or another doubt; inactive means no such curve, though single readings can be large; an effect the other way counts as inactive or inconclusive.

SMILES	Sm TGR inh	SARS PLpro yeast	Pf growth 96h	Pf growth 48h
Cc1nc2sc(C(=O)Nc3ccccc3)c(N)c2c(C)c1[N+](=O)[O-]	?	.	?	.
O=C(N/N=C/C=C/c1ccco1)c1cnccn1	10µM	.	?	?
O=C(NC1CCCC1)C(c1ccccn1)N(Cc1ccc(F)cc1)C(=O)c1csnn1 (configuration not stated)	.	.	.	.
COc1cc(/C=N/OCC(=O)NC2CCCCC2)ccc1OCc1ccccc1	.	.	?	.
COc1cc(-c2nnc(COC(=O)c3cc(C)nc4ccc(C)cc34)o2)cc(OC)c1OC	.	.	15µM	/
O=C(c1cc([N+](=O)[O-])ccc1N1CCOCC1)N1CCN(S(=O)(=O)c2cc(Cl)ccc2Cl)CC1	.	.	?	10µM
C=CCc1cccc(CNc2c(C)n(C)n(-c3ccccc3)c2=O)c1O	.	.	.	10µM
COc1ccc(/C=N/n2c(N)c(S(=O)(=O)c3cccs3)c3nc4ccccc4nc32)cc1OC	.	.	/	2.94µM
COc1ccc(OC)c(CN2CCC(N3CCC(C(=O)NC4CC4)CC3)CC2)c1	.	.	.	.
COc1cc2c(cc1NC(=O)CC1SC(N3CCCC3)=NC1=O)oc1ccccc12 (configuration not stated)	.	.	1.2µM	6.6µM
CCc1nc2c(cnn2-c2ccc(F)cc2)c(=O)n1-c1ccc(N2CCC(C)CC2)cc1	.	.	3.29µM	/
CCc1nnc(NC(=O)CCC(=O)N2CCN(Cc3ccc(F)cc3)CC2)s1	.	.	.	.
S=c1[nH]nc(-c2cc(-c3ccco3)[nH]n2)n1-c1cccc2ccccc12	11µM	.	?	?
COC1C(OC(=O)c2ccc(C)[nH]2)C(O)C(Oc2ccc3c(O)c(NC(=O)c4ccc(O)c(CC=C(C)C)c4)c(=O)oc3c2Cl)OC1(C)C (configuration not stated)	.	.	?	5.86µM
COc1ccccc1-n1c(SCC(=O)Nc2ccccc2C)nc(O)cc1=O	.	.	.	2.6µM
COc1ccc(-n2nc([N+](=O)[O-])c(=NCCc3ccc(OC)c(OC)c3)n2O)cc1	35µM	.	.	.
CCCCCn1nc(C)c(/C=N\NC(=O)c2cc(C)oc2C)c1C	.	.	.	13µM
CCCn1c(CCc2ccccc2)n[nH]c1=S	.	.	?	.
CCc1ccc(CNC(=O)Cn2nc(C)n3c(cc4cc(C)ccc43)c2=O)cc1	.	/	/	/
Cc1noc(C)c1COC(=O)c1cccnc1SCC(=O)Nc1ccc2c(c1)OCO2	.	.	9.3µM	?
Cc1ccc(-n2cnnn2)cc1S(N)(=O)=O	.	/	/	/
CCCCCCCNC(=O)C1(CC2CC(c3ccc(Cl)cc3)=NO2)CCN(C(=O)OC(C)(C)C)CC1 (configuration not stated)	.	.	5.22µM	?
c1ccc2nc(N3CCCC3)c(N3CCCC3)nc2c1	.	.	?	.
COc1cc(Cl)ccc1OCc1cc(C(=O)N(C)CCc2cnn(C)c2)no1	.	.	?	.
CCN(CCN(C)C)C(=O)C1CCN(S(=O)(=O)c2c(C)noc2/C=C/c2ccccc2F)CC1	.	.	.	9.3µM
SMILES	Sm TGR inh	SARS PLpro yeast	Pf growth 96h	Pf growth 48h
Cc1ccc2[nH]c3c(c2c1)CN(C(=O)CN1CC(C)OC(C)C1)CC3 (configuration not stated)	40µM	.	?	?
CCOC(=O)c1c(C)[nH]c(C)c1S(=O)(=O)N(C)CC(=O)Nc1ccc(OC)cc1	.	/	/	/
Cc1ccc(C)c(-c2csc(-c3c(N)c(C(=O)c4ccc5c(c4)OCO5)n4ccccc34)n2)c1	.	/	/	/
CCc1ccc(-n2nc(C)c3c(C(=O)Nc4cc(C)c(Cl)cc4OC)cc(C)nc32)cc1	.	/	/	/
Cc1cccc(Nc2nc(N)c([N+](=O)[O-])c(N3CCOCC3)n2)c1	.	.	?	?
Cc1cc(C)nc(-n2nc(C)c(Br)c2Nc2ccc(Br)cc2)n1	.	.	/	3.7µM
N#CCNC1CC(=O)N(c2ccc(F)cc2)C1=O (configuration not stated)	7.08µM	.	?	.
COc1ccc(NC(=S)N(CCCN2CCCC2)Cc2cccn2Cc2ccc(Cl)cc2)cc1Cl	.	.	.	?
O=C1N(c2ccccc2)C[C@@H]2C[C@@H](c3cccs3)N3CCC[C@@]123	16µM	.	?	?
Cc1ccc(NC(=O)C(C)Sc2nnc(C)n2C)cc1 (configuration not stated)	?	.	.	.
CCOc1cc(-c2nc(-c3ccc(-c4ccc(OC)cc4)nc3OC)no2)cc(OCC)c1OCC	.	/	/	/
CC(C)C[C@@]12C(=O)N(c3cccc(Cl)c3)C(=O)N1[C@H](c1ccc(Br)cc1)[C@@H]1C(=O)N(C(C)(C)C)C(=O)[C@@H]12	.	.	4.15µM	3.7µM
O=C1NC(=O)C(CCc2ccncc2)(CCc2ccccn2)C(=O)N1c1ccc(Br)cc1 (configuration not stated)	.	.	.	?
COC(=O)[C@@]1(Cc2ccc(OC)cc2)[C@@H]2C(=CC(=O)[C@H]2CC(=O)C(=O)N2CCCC2)CN1C(=O)c1ccccc1	?	.	?	10µM
Cc1cc(/C=N/NC(=O)C(O)(c2ccccc2)c2ccccc2)c(C)n1-c1ccc(C(=O)O)cc1	.	.	.	.
Cc1cc(-c2csc(NC(=O)c3ccc(=O)[nH]c3)n2)c(C)n1Cc1ccco1	44.7µM	.	?	.
COc1ccc(C2C(C(=O)Nc3ccccc3)=C(C)Nc3nc(-c4ccccc4)nn32)cc1OC (configuration not stated)	.	/	/	/
COc1ccc(OC)c(-c2cc(C(=O)Nc3c(C)nn(Cc4ccccc4)c3C)no2)c1	.	.	?	13µM
COc1ccccc1CCCNC(=O)C1CCC(=O)N(CCc2cccc(F)c2)C1 (configuration not stated)	.	.	.	.
O=C(Cn1nnc(-c2ccc(S(=O)(=O)N3CCCC3)cc2)n1)Nc1ccccc1-n1cccc1	.	.	?	9.28µM
COc1ccc(C([O-])=Nc2ccc[n+](-c3nc4ccccc4nc3NS(=O)(=O)c3ccccc3)c2)cc1	.	.	13µM	2.6µM
CCCC1(C(=O)OCC)NC(c2ccc(N(C)C)cc2)C2C(=O)N(c3ccc(OCC)cc3)C(=O)C21 (configuration not stated)	.	.	?	12µM
COc1ccc(N2CCN(c3ccc(-c4nc(-c5ccccc5)no4)cc3[N+](=O)[O-])CC2)cc1	.	/	/	/
CN1C[C@@H]2C[C@@H](C3=Cc4cc(Cl)ccc4OC3)N3CCC[C@@]23C1=O	.	.	.	.
O=S(=O)(Nc1nc2ccccc2nc1Cl)c1cccc(C(F)(F)F)c1	.	.	.	.
SMILES	Sm TGR inh	SARS PLpro yeast	Pf growth 96h	Pf growth 48h
CCC(=O)N1CCc2cc(Br)cc(S(=O)(=O)N3CCC(C(=O)NCCCOC(C)C)CC3)c21	.	.	?	2.9µM
C/C=C(\C)C(=O)NCCN1C2=NC[C@H](Cc3ccc(O)cc3)N2C[C@H]1Cc1ccc(O)cc1	50µM	.	?	?
COc1ccc(N2C(=O)c3ccccc3NC2c2ccc(OC)c(Cn3nnc4ccccc43)c2)cc1 (configuration not stated)	.	.	9.3µM	12µM
CCCOc1ccc(C(O)C(CN2CCOCC2)c2ccccc2)cc1 (configuration not stated)	.	.	8.3µM	8.3µM
O=C1CC(=O)CC(c2ccccc2)C1	.	.	.	.
Nc1cccnc1S(=O)(=O)c1ccccc1	.	.	.	.
CCCOC(=O)c1ccc(Oc2cn[nH]c2-c2ccc(OCC)cc2O)cc1	.	.	/	4.7µM
Cc1cccc(C)c1NC(=O)[C@H](C)N	/	/	.	.
Clc1ccccc1C1Nc2cccc3cccc(c23)N1	18µM	.	.	?

High-throughput results (PubChem BioAssay)
